Hits are enriched below; roughly 7.2% of the tested compounds scored in any of these assays.
Bfl-1 A1 inh: inhibitors of the anti-apoptotic protein A1, read as caspase activation. MEF A1-2A-BIM cells, Caspase-Glo 3/7 luminescence, 3 h; percent of clofoctol response, vehicle zero. caspase activation, % (no concentration beside the values). actives 0.066% (n = 330,000). AID 2462;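 active = over half of replicate activation scores above 10%, or exactly half above 10 with the replicate mean above 10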
AHR act: activators of human aryl hydrocarbon receptor. P35869. AHR-responsive luciferase reporter cells, luminescence. activation, % at 5 µM. actives 2.5% (n = 320,000). AID 2796; in the data active = activation above about 47%;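 note: 0% = vehicle wells and 100% = reference agonist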
Mot1-301 SUMO: blocks SUMOylation pathway, rescuing yeast Mot1-301 growth | actives 1% (n = 320,000) | S. cerevisiae Mot1-301 growth rescue, ATP luminescence, 38.5C; percent above DMSO median, 100 means doubled | growth rescue, % at 18.8 µM | AID 2716;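 active = every valid replicate shows activation above 250% relative to neutral control wells; inactive = the rest, any valid replicate at or below 250%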;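 note: OY570 slx delta 5 strain wells were the positive control but not used for scaling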
ALR H2O2 inh: blocks human ALR sulfhydryl oxidase activity; P55789; purified ALR, DTT oxidation, H2O2 HRP-luminol luminescence; inhibition, % (test concentration not listed); actives 3.8% (n = 290,000);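 active = mean replicate inhibition above about 79%, with every replicate also reaching it, limit read from the data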
Target sequence (P55789 whole entry, looked up): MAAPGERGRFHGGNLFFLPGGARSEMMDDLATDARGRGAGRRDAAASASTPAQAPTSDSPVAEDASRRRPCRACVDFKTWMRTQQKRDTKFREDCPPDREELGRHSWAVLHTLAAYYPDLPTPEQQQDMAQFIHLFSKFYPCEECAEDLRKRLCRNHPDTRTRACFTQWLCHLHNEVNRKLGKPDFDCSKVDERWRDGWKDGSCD
Efflux pump mplx: inhibitors of Candida antifungal efflux pumps expressed in yeast; S. cerevisiae Candida pump triplex, Nile Red efflux; actives 0.44% (n = 330,000); inhibition, % at 10 µM;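 active = plate passing quality check with inhibition over a set limit, or well fluorescence over plate mean plus 4 SD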;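 note: Nile Red retained in pooled yeast measured as flow cytometry median fluorescence; 0% = buffer negative control and 100% = Enniatin B positive control; higher means more Nile Red kept so more efflux inhibition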
VLA-4 inh: inhibition in a human VLA-4 binding assay. actives 0.2% (n = 330,000). inhibition, % (about 7 µM as worked out from the volumes in the protocol). AID 2557. VLA-4 expressing cells, ligand binding flow cytometry; in the data active = inhibition above about 50%
An asterisk follows results filed as active; i = inactive; x = not tested or not shown; + = active, no number.

SMILES	Bfl-1 A1 inh	AHR act	Mot1-301 SUMO	ALR H2O2 inh	Efflux pump mplx	VLA-4 inh
Cn1c(-c2ccc(Cl)nc2)nc2cc(Cl)ccc21	-0.8	-0.3	-22.4	x	0.5	13.1
O=C(Nc1ccc2c(c1)OCO2)c1cc(-c2cccnc2)nc2ccccc12	-0.4	47.5*	i	-59.3	0.0	-3.4
O=S(=O)(Cc1ccc(Cl)cc1)c1ncc(CO)n1Cc1ccccc1	1.1	1.5	+	-3.7	0.0	22.0
Cc1oc2c(O)c(O)ccc2c(=O)c1-c1ccccc1	0.0	0.7	-6.8	98.8*	-0.2	20.4
COc1cc(-c2noc(C)c2C#Cc2nccn2C)cc(OC)c1OC	-0.2	65.6*	-14.8	2.7	0.0	1.5
CO/C([O-])=N/c1c[n+](-c2ccc(Cl)cc2)no1	0.8	26.2	290.0*	-65.5	-0.2	0.2
O=C(CN1CCC(NC(=O)c2ccccc2F)CC1)Nc1ccc2c(c1)OCO2	0.9	-1.8	667.1*	x	-0.5	-4.9
Cc1nc2[nH]c(=O)c3c(n2n1)NC1=C(C(=O)CC(C)(C)C1)C3c1ccc(F)cc1 (stereo not given)	-0.3	2.2	-9.9	3.2	0.2	0.8
Cc1oc(-c2ccccc2F)nc1CSCC(=O)NC1CC1	-0.2	-0.1	-2.7	-28.6	0.0	8.4
COc1cc(C(=O)NC2CCCC(C)C2C)ccc1OCC(=O)N1CCOCC1 (stereo not given)	-0.3	-0.9	-3.0	7.2	0.0	-2.8
Cc1cc2c([nH]c3ccccc32)c(C)n1	-0.3	30.2	-0.7	-6.2	-0.1	13.3
COc1ccc(NC(=O)Nc2nnc(-c3ccco3)s2)cc1	-4.9	64.4*	14.6	-12.1	-0.1	9.2
CN1C(=S)SC(N(O)C(=O)NC2CCCCC2)C1(C)C (stereo not given)	-0.5	1.0	1.9	4.9	0.0	4.0
Cc1cccc(Nc2ncnc3nc[nH]c23)c1	-4.7	12.8	-10.4	94.7*	0.1	25.8
CCOC(=O)c1c(C2CC2)csc1NC(=O)COC(=O)c1cnc(Cl)c(Cl)c1	-0.4	25.8	-3.6	-11.2	-0.3	-1.4
O=C(NC1CCCC1)c1cnc2n(c1=O)CCS2	0.2	60.3*	118.0	x	-0.1	-1.3
Cc1ccc(OCC(=O)Nc2ccc3c(c2)C(=O)NC3=O)cc1	0.2	-1.5	1.3	-9.8	0.1	-11.1
O=C(O)CCCC(=O)N1CCN(c2nc(-c3ccccc3Cl)c3cc(Br)ccc3n2)CC1	-0.6	0.5	-1.0	-7.7	-0.1	17.7
CCN(CCCNC(=O)CCCN1C(=O)COc2ccc(C)cc21)c1cccc(C)c1	-0.3	2.4	379.5	98.1*	0.6	1.8
CN1CCN(CCCNC(=O)c2ccc3c(c2)N(Cc2ccccc2)CCS3)CC1	-2.7	5.8	-25.6	99.2*	0.9	6.0
Cc1ccc(S(=O)(=O)N2CCC(c3nc4c(nnn4Cc4ccccc4)c(=O)[nH]3)CC2)cc1	0.2	3.3	-2.9	-0.2	0.8	8.7
COC(=O)Cc1[nH]n(-c2nc3ccccc3s2)c(=O)c1C(C)=O	-5.5	3.4	-3.1	98.0*	0.0	1.6
CC(=O)n1c(=O)c2ccccc2c(=O)n1-c1ccccc1	-0.7	1.5	19.1	97.9*	-0.2	1.2
COc1cc(NC(=O)c2ccccc2F)c(OC)cc1NC(=O)CN1CCOCC1	-1.0	51.3*	-16.0	-60.5	0.1	3.5
CN(CCC(=O)c1ccccc1)CCC(=O)c1ccccc1	0.6	x	-7.9	70.2	-0.1	5.7
SMILES	Bfl-1 A1 inh	AHR act	Mot1-301 SUMO	ALR H2O2 inh	Efflux pump mplx	VLA-4 inh
N#CCCn1nc(Cc2cccc3ccccc23)c(C#N)c1N	0.4	14.0	331.2*	0.5	0.0	-2.2
O=C(O)CCC(=O)Nc1cccc(-c2csc(-c3ccccc3)n2)c1	0.4	-7.9	16.7	-2.1	0.0	15.1
Cc1sc2nc(CSCC(=O)Nc3ccc(C(=O)N(C)C)cc3)[nH]c(=O)c2c1C	1.0	34.1	8.4	98.8*	-0.1	0.0
Cc1cc(C(=O)OCC(=O)NCCc2ccccc2)c2ccccc2n1	0.9	0.0	3.7	-5.8	0.3	0.2
O=C(NC1CCCC1)c1ccc2c(c1)N(Cc1ccccc1)CCS2	0.4	16.5	1.5	17.1	0.0	15.0
CCCCN1CCc2[nH]c(=S)[nH]c(=O)c2C1	0.3	-2.3	-3.9	3.1	-0.1	-13.3
Nc1ccc(C(=O)Nc2cccc(N)c2)cc1	-3.0	x	-12.5	99.0*	0.0	9.0
O=c1cc(-c2ccccc2Cl)oc2cccc(O)c12	0.2	4.8	14.9	2.4	-0.2	15.1
O=C(c1ncc[nH]1)c1ccco1	0.7	0.6	-11.7	2.1	0.0	7.2
Cc1ccc(NC2CCCN(C(=O)c3ccoc3C)C2)cc1C (stereo not given)	0.9	x	-7.0	98.3*	-0.3	19.6
CCOC(=S)SCc1cn2ccc(C)cc2n1	-0.3	0.6	-6.9	98.7*	0.3	10.3
CC(C)c1ccc(-n2nc3ccc(N)cc3n2)cc1	-4.7	58.0*	-4.5	-1.8	0.0	10.8
Cc1ccc(NC(=O)COC(=O)c2ccn(C)n2)cc1	0.1	1.4	6.6	1.3	0.0	-1.5
CC(C)(C)c1csc(NC(=O)c2ccccc2O)n1	-1.5	-0.5	1.0	80.7*	-0.1	-27.2
COc1ccc(-n2c(=O)c3c4c(sc3n3c(=S)[nH]nc23)COC(C(C)C)C4)cc1 (stereo not given)	-0.3	0.3	8.9	97.3*	0.0	3.3
COc1cccc(NC(=O)C2C3C=CC(O3)C2C(=O)NCc2cccnc2)c1 (stereo not given)	0.1	3.8	x	98.0*	0.0	-4.9
CC(=O)Nc1ccc(NC(=S)NC(=O)/C=C/c2ccco2)cc1	0.2	8.5	-4.4	-0.4	-0.2	-3.2
Cc1ccc(COc2ccc(CNCCCN3CCCCCC3=O)cc2)cc1	0.3	0.2	-2.2	x	0.2	3.7
CCn1cnc2cc(NCc3nc4ccccc4n3Cc3ccccc3)ccc21	-0.8	73.1*	152.8	-2.9	-0.1	3.5
Cc1nn(C)cc1C(C)Nc1nc2nonc2nc1N1CCCCC1 (stereo not given)	0.0	-0.8	-8.2	-0.9	-0.1	11.7
CCCCOC(=O)C(C)Sc1n[nH]c(=O)[nH]c1=O (stereo not given)	1.4	2.1	-3.6	-6.8	-0.1	10.0
O=[N+]([O-])c1c(Nc2ccccn2)cc(Cl)c2nonc12	-2.2	0.4	-24.1	-52.6	11.1*	-9.6
CC1C=CCC2C(=O)N(c3cccc(C(=O)Nc4ccc(Br)cc4)c3)C(=O)C12 (stereo not given)	-0.2	37.0	-11.5	0.6	0.2	8.1
O=C(C1CCN(S(=O)(=O)c2ccc(F)cc2)CC1)N1CCOCC1	-0.2	-0.6	-1.1	-3.8	0.1	9.4
Cc1ccc(C(=O)CSC2=NC(N)=C(C#N)C3(CCCCC3)C2C(N)=O)cc1 (stereo not given)	-0.4	10.7	-10.0	97.1*	0.2	3.4
